Data from PubChem BioAssay (Tox21).
Results filed as inconclusive are left out. Entries that show only a call come without a potency. A number with no mark means an inactive call. The source made the active and inactive calls. Unless noted, the call rests on the fitted dose curve; in most records, active means well fitted curve in the direction sought with a large enough effect in the repeat runs; inconclusive means weak or mixed curves; inactive means no such curve, though single readings can be large; an effect the other way counts as inactive or inconclusive.

Experiments:
[1] = qHTS assay to identify small molecule agonists of the peroxisome proliferator-activated receptor delta (PPARd) signaling pathway - cell viability counter screen (AID 743211); further: nearly all actives have a fitted effect of over 55% in size; further: potency means the concentration at half of the fitted maximal effect
Summary of the method: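 qHTS cell viability: PPARd-bla HEK293H; 17 h cpd, 37C; CellTiter-Glo, luminescence at 30 min RT.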

[2] = target: Peroxisome proliferator-activated receptor delta (Homo sapiens) (UniProt Q03181); assay: qHTS assay to identify small molecule agonists of the peroxisome proliferator-activated receptor delta (PPARd) signaling pathway (AID 743212; calls by dose curve)
Peroxisome proliferator-activated receptor delta (Homo sapiens), sequence (Q03181 whole entry, looked up): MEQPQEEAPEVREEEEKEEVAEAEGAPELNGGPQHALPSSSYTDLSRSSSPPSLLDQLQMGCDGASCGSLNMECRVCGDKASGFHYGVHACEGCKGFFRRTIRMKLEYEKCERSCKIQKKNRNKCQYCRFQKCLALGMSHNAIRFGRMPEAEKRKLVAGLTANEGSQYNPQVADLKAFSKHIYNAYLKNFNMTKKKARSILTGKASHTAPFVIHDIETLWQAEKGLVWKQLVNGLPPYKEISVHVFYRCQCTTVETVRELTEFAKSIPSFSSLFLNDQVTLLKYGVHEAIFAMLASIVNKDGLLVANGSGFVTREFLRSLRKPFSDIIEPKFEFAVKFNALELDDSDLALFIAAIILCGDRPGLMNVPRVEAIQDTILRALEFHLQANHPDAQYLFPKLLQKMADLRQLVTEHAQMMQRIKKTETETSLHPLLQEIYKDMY
Summary of the method: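 GeneBLAzer PPARd UAS-bla HEK293H cells (beta-lactamase reporter under UAS control), plated and rested 5 h at 37 C, then exposed to compounds in DMSO at 37 C; LiveBLAzer B/G FRET substrate added, 2 h room temperature, fluorescence read.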

[3] = target: Peroxisome proliferator-activated receptor delta (Homo sapiens) (UniProt Q03181); assay: qHTS assay to identify small molecule antagonists of the peroxisome proliferator-activated receptor delta (PPARd) signaling pathway (AID 743215; active means well fitted inhibition curve with a large enough effect in the signal ratio in the repeat runs, not every such curve was filed as active; the % refers to the signal ratio;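 further: cells stimulated with agonist L165041 at 300 nM final during compound exposure; series mostly up to about 62 µM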)
Summary of the method: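 HEK293H UAS-bla, PPARd; agonist L165041 300 nM final with cpd in DMSO; 37 C 17 h; FRET substrate, RT 2 h; fluorescence intensity.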

[4] = target: Bile acid receptor (Homo sapiens) (UniProt Q96RI1); assay: qHTS assay to identify small molecule antagonists of the farnesoid-X-receptor (FXR) signaling pathway (AID 743217; active means well fitted inhibition curve with a large enough effect in the signal ratio in the repeat runs, not every such curve was filed as active; the % refers to the signal ratio)
Bile acid receptor (Homo sapiens), sequence (Q96RI1 whole entry, looked up): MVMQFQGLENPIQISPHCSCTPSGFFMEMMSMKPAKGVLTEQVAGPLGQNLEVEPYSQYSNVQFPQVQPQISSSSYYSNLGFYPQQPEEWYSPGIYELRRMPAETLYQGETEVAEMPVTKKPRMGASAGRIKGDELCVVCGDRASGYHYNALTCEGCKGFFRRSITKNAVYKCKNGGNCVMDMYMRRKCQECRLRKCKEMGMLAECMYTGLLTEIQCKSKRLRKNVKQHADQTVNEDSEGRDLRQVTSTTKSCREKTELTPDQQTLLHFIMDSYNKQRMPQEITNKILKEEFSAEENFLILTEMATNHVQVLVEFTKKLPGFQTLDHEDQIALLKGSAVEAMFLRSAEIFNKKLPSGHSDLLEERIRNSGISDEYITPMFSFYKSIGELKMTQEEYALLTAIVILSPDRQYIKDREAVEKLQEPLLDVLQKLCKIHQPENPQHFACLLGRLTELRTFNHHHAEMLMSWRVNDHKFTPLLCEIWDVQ
Summary of the method: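 GeneBLAzer FXR-UAS-bla HEK 293T, CDCA-stimulated (50 uM final). Compound treatment 16 h, 37 °C. Detection: beta-lactamase cleavage of B/G FRET substrate, fluorescence.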

[5] = qHTS assay to identify small molecule agonists of the farnesoid-X-receptor (FXR) signaling pathway - cell viability counter screen (AID 743218); further: nearly all actives have a fitted effect of over 45% in size
Summary of the method: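 Parallel cytotoxicity test: compound-treated (16 h, 37 C) HEK 293T FXR-bla reporter cells were lysed with CellTiter-Glo and luminescence recorded.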

[6] = target: Bile acid receptor (Homo sapiens) (UniProt Q96RI1); assay: qHTS assay to identify small molecule agonists of the farnesoid-X-receptor (FXR) signaling pathway (AID 743220; active means well fitted activation curve with a large enough effect in the signal ratio in the repeat runs, not every such curve was filed as active; the % refers to the signal ratio)
Summary of the method: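 Beta-lactamase reporter under UAS control in GeneBLAzer FXR HEK 293T cells (5000/well) measured with LiveBLAzer FRET substrate after 2 h at room temperature. Compound exposure lasted 16 h at 37C.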

[7] = qHTS assay to identify small molecule antagonists of the farnesoid-X-receptor (FXR) signaling pathway - cell viability counter screen (AID 743221; active means well fitted cell-killing curve with a large enough effect in the repeat runs, not every such curve was filed as active; further: nearly all actives have a fitted effect of over 50% in size)
Summary of the method: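 After a 5 h settling period, FXR-bla HEK 293T cells receive compound and chenodeoxycholic acid (50 uM final) and incubate 16 h at 37 C; CellTiter-Glo luminescence, read after 30 min at room temperature, reports cell viability.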

[8] = target: Vitamin D3 receptor (Homo sapiens) (UniProt P11473); assay: qHTS assay to identify small molecule antagonists of the vitamin D receptor (VDR) signaling pathway (AID 743223; active means well fitted inhibition curve with a large enough effect in the signal ratio in the repeat runs, not every such curve was filed as active; the % refers to the signal ratio)
Vitamin D3 receptor (Homo sapiens), sequence (P11473 whole entry, looked up): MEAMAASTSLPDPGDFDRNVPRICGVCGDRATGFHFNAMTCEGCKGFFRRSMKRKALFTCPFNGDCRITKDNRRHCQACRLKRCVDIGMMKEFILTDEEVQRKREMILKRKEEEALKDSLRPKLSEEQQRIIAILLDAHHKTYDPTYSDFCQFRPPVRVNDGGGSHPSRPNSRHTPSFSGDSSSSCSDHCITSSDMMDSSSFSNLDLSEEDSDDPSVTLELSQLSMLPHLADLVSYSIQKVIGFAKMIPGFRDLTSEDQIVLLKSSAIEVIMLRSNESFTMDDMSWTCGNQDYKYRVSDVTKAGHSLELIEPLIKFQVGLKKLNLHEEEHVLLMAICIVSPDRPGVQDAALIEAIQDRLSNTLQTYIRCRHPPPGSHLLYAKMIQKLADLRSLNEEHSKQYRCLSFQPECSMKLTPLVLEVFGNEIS
Summary of the method: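 Reporter line VDR-bla; stimulus 1alpha,25-(OH)2 vitamin D3, 3 nM final; compound co-addition, 16 h 37C/5% CO2; LiveBLAzer B/G substrate 2 h RT; fluorescence intensity.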

[9] = qHTS assay to identify small molecule antagonists of the peroxisome proliferator-activated receptor delta (PPARd) signaling pathway - cell viability counter screen (AID 743213); further: nearly all actives have a fitted effect of over 50% in size
Summary of the method: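 Luminescence from CellTiter-Glo, added after the bla read and incubated 30 min at room temperature, gives viability of HEK293H PPARd-bla cells exposed to compounds for 17 h at 37 C with 300 nM L165041.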

[10] = target: Vitamin D3 receptor (Homo sapiens) (UniProt P11473); assay: qHTS assay to identify small molecule agonists of the vitamin D receptor (VDR) signaling pathway (AID 743222; calls by dose curve)
Summary of the method: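 In VDR-bla cells, compound-induced beta-lactamase expression is quantified by FRET substrate fluorescence. Treatment lasts 16 h at 37C; substrate develops 2 h at room temperature.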

| SMILES | Potency [1] | Potency [2] | Potency [3] | Potency [4] | Potency [5] | Potency [6] | Potency [7] | Potency [8] | Potency [9] | Potency [10] | activity change, negative = cytotoxicity [1] | viability change, negative = cytotoxic [9] |
| --- | --- | --- | --- | --- | --- | --- | --- | --- | --- | --- | --- | --- |
| COP(=S)(OC)Oc1ccc([N+](=O)[O-])c(C)c1 | inactive | inactive | inactive | inactive | inactive | inactive | inactive | inactive |  |  |  |  |
| CCCCCCCc1ccc(O)cc1 | 21.9 µM (active) | inactive |  |  |  |  | inactive |  | inactive | inactive |  |  |
| [O-][Cl+3]([O-])([O-])O | inactive | inactive |  |  |  |  | inactive |  |  |  |  |  |
| CCCCON=O | inactive | inactive | inactive |  | inactive |  | inactive | inactive |  |  |  |  |
| CNC(=O)O/N=C(\C)C(C)S(C)(=O)=O (stereo not drawn) | inactive | inactive | inactive | inactive | inactive | inactive | inactive | inactive |  | inactive |  |  |
| Cc1nn(-c2cc(NS(C)(=O)=O)c(Cl)cc2Cl)c(=O)n1C(F)F | inactive | inactive |  |  | inactive |  | inactive | inactive | inactive |  |  |  |
| CC(=O)[O-].CC(=O)[O-].CC(=O)[O-].[Sb+3] |  |  |  |  |  |  |  |  |  |  | -20.9% [at 5.95 µM] | -8.28% [at 6.26 µM] |
| O=c1[nH]c(Cl)c(Cl)cc1Cl | inactive | inactive | inactive | inactive | inactive | inactive | inactive | inactive |  |  |  |  |
| Oc1cc(Cl)cc(Cl)c1 | inactive | inactive |  |  | inactive |  | inactive | inactive |  | inactive |  |  |
| CC(=O)C(Cl)C(=O)N(C)C (stereo not drawn) | inactive | inactive | inactive |  | inactive |  | inactive | inactive |  |  |  |  |
| OCC(Br)CBr (stereo not drawn) | inactive | inactive | inactive | inactive | inactive | inactive | inactive | inactive |  | inactive |  |  |
| CNC(C)(C)Cc1ccccc1 | inactive | inactive | inactive |  | inactive |  | inactive | inactive |  |  |  |  |
| BrCC(Br)(Br)Br | inactive | inactive | inactive |  | inactive | inactive | inactive | inactive |  | inactive |  |  |
| CCC(C)Nc1c([N+](=O)[O-])cc(C(C)(C)C)cc1[N+](=O)[O-] (stereo not drawn) | inactive | inactive | inactive |  | inactive |  | inactive | inactive |  |  |  |  |
| O=[N+]([O-])c1cccc2cccc([N+](=O)[O-])c12 | inactive | inactive |  | inactive | inactive | inactive | inactive | inactive |  | inactive |  |  |
| ClC(Cl)C(Cl)(Cl)Cl | inactive | inactive | inactive | inactive | inactive | inactive | inactive |  |  |  |  |  |

| SMILES | Potency [1] | Potency [2] | Potency [3] | Potency [4] | Potency [5] | Potency [6] | Potency [7] | Potency [8] | Potency [9] | Potency [10] | activity change, negative = cytotoxicity [1] | viability change, negative = cytotoxic [9] |
| --- | --- | --- | --- | --- | --- | --- | --- | --- | --- | --- | --- | --- |
| BrCCCBr | inactive | inactive | inactive |  | inactive |  | inactive | inactive |  |  |  |  |
| CCOC(=O)CCN(SN(C)C(=O)Oc1cccc2c1OC(C)(C)C2)C(C)C | inactive | inactive |  | inactive | inactive | inactive | inactive |  |  |  |  |  |
| Nc1ccc(Cl)cc1C(=O)c1ccccc1F | inactive | inactive | inactive | inactive |  | inactive | inactive |  |  |  |  |  |
| CN1C2CCC(C)(C)C1CC(OC(=O)C(O)(c1cccs1)c1cccs1)C2 (stereo not drawn) | inactive | inactive | inactive | inactive | inactive | inactive |  | inactive |  | inactive |  |  |
| O=C(NC(=O)c1ccccc1Cl)Nc1ccc(OC(F)(F)F)cc1 | inactive | inactive | inactive |  | inactive | inactive | inactive | inactive |  | inactive |  |  |
| CC(Cc1ccccc1)N(C)Cc1ccco1 (stereo not drawn) | inactive |  | inactive | inactive | inactive | inactive | inactive | inactive | inactive |  |  |  |
| C=Cc1cccc(CCl)c1 | inactive |  |  | inactive | inactive | inactive | inactive |  | inactive |  |  |  |
| CNC(=O)Oc1cc(C)cc(C(C)C)c1 | inactive |  | inactive |  | inactive |  | inactive | inactive | inactive | inactive |  |  |
| CCCCc1ccccc1 | inactive |  | inactive |  | inactive | inactive | inactive | inactive | inactive |  |  |  |
| CCOP(=O)(Sc1ccccc1)Sc1ccccc1 | inactive |  | inactive | inactive |  |  | inactive | inactive | inactive | inactive |  |  |
| CCN(CC)CCc1c[nH]c2ccccc12 | inactive |  |  | inactive | inactive | inactive | inactive |  | inactive |  |  |  |
| Clc1ccc(C(Cl)(Cl)Cl)cc1Cl | inactive |  | inactive |  |  |  | inactive | inactive | inactive | inactive |  |  |
| O=C(O)CCCCCCNC1c2ccccc2CCc2ccccc21 | inactive |  | inactive | inactive | inactive | inactive | inactive | inactive | inactive |  |  |  |
| O=C(O)[C@H](O)[C@@H](O)C(=O)O | inactive |  |  | inactive | inactive | inactive | inactive |  | inactive |  |  |  |
| CC(C)NCC(O)c1ccccc1Cl (stereo not drawn) | inactive |  | inactive |  | inactive |  | inactive |  | inactive |  |  |  |
